Source: PubChem BioAssay (Tox21)
Records with an inconclusive call do not appear. A number with no mark means an inactive call. Calls come from the whole dose curve; as a rule, active = well fitted activation curve with a large enough effect in the repeat runs; inconclusive = weak or mixed curves; inactive = flat fitted curve, though single readings scatter.

Test: A CellTox Green Cytotoxicity Assay to monitor cytotoxicity in HepG2 cells - 8 hour (AID 1224890); note: nearly all actives have a fitted effect of over 45% in size
Conditions: CellTox Green fluorescence; series mostly up to 76.8 µM; cytotoxicity increase: at the top concentration
Text: National Center for Advancing Translational Sciences [NCATS]
NIH Chemical Genomics Center [NCGC]
U.S. Environmental Protection Agency [EPA]
National Institutes of Environmental Health Sciences [NIEHS]
National Toxicology Program [NTP]
Cell-based models are critical for drug discovery. Determining the natural cytotoxic effects resulting from test compounds is an essential research activity. A CellTox Green Cytotoxicity Assay to monitor cytotoxicity in real time of continues cell culture during 40 hours of the compound treatment was used to screen Tox21 10K library compounds in HepG2 cells. CellTox Green Cytotoxicity Assay is a nonlytic, homogeneous, biofluorescent method to measure cytotoxicity in cell culture after experimental manipulation. The assay system uses a proprietary asymmetric cyanine dye that is excluded from viable cells but preferentially stains the dead cell's DNA. […] Viable cells produce no appreciable increases in fluorescence. Therefore, the fluorescence signal produced by the binding interaction with dead cell DNA is proportional to cytotoxicity.
The mixture of HepG2 cell suspension and reagents were dispensed at 600cells/6 ul/well in 1536-well tissue culture treated black solid bottom plates using a Multidrop dispenser. After the assay plates were incubated at a 37 C/5% CO2 incubator for 5 hours, 23 nL of compounds dissolved in DMSO, positive and negative controls was transferred to the assay plate by a pintool work station. The plates were incubated at 37 C for 40 hours. The fluorescence intensity were measured at 0h, 8h, 16h, 24h, 32h and 40h time points using ViewLux plate reader during compound treatment.
% is set by controls: 0 for no effect and ±100 for the full control effect.

| SMILES | cytotoxicity increase |
| --- | --- |
| CCCCOCC(C)OCC(C)O (stereo not given) | -1.95% |
| CC(=O)O[C@H](CC(=O)[O-])C[N+](C)(C)C | -4.96% |
| CNc1ncnc2nc[nH]c12 | 3.32% |
| CCN1CCCC(OC(=O)C(c2ccccc2)c2ccccc2)C1 (stereo not given) | 7.46% [at 35.3 µM] |
| CC(C)(C)C(=O)/C=C/c1ccc(Cl)cc1 | -9.23% |
| CCCCCCCCCCCCCCC | 1.13% |
| c1ccc(SCCSc2ccccc2)cc1 | 3.77% |
| CCC(=O)c1cccc(Cl)c1 | -6.03% |
| COC(=O)CCCCCCCCC(=O)OC | 4.98% |
| CCCCNc1ccccc1 | -5.37% |
| CCCCCCCCCCCCI | 1.64% |
| CCCCN(CCO)CCO | -0.394% |
| CCCCC=O | 8.71% |
| COc1ccc(NC(C)=O)cc1 | -9.89% |
| CCCCCCOC(=O)c1ccccc1O | 2.93% |
| NC(=O)c1c(Cl)cccc1Cl | -7.82% |
| Cn1ccc2cc3c(cc21)CCN3C(=O)Nc1cccnc1 | -6.36% [at 15.8 µM] |
| CCCCc1ccc2cccc(S(=O)(=O)O)c2c1 | -10.2% |
| O=C(O)c1ccccc1S | -0.0458% [at 35.3 µM] |
| Fc1ccccc1-c1ccccc1 | -26.6% |

| SMILES | cytotoxicity increase |
| --- | --- |
| CCCCc1ccc(N)cc1 | 7.4% |
| C#CC(O)CCCCC (stereo not given) | 2.96% |
| C=CCn1c(=O)n([C@@H]2O[C@H](CO)[C@@H](O)[C@H]2O)c2nc(N)[nH]c(=O)c21 | -14.1% [at 35.3 µM] |
| C=C(C)[C@@H]1CCC2=CC(=O)C[C@@H](C)[C@]2(C)C1 | 18.5% |
| FC(F)(F)C(F)(F)C(F)(F)C(F)(F)C(F)(F)C(F)(F)C(F)(F)C(F)(F)C(F)(F)C(F)(F)F | -4.05% [at 6.97 µM] |
| C=C(C)C(=O)OCCC(C)OC(=O)C(=C)C (stereo not given) | 1.93% |
| N#CCN(CC#N)CCN(CC#N)CC#N | -6.47% |
| Cc1cc(C)cc(OCC2CNC(=O)O2)c1 (stereo not given) | -3.16% [at 35.3 µM] |
| O=S(=O)(c1cccc2cnccc12)N1CCCNCC1 | 2.77% [at 35.3 µM] |
| O=c1[nH]c(=O)n([C@H]2O[C@H](CO)[C@@H](O)[C@@H]2O)cc1/C=C\Br | 12.5% [at 35.3 µM] |
| CCOC(=O)Cn1c(=O)sc2cccc(Cl)c21 | 15.6% |
| COCc1ccc(COC)cc1 | 2.18% |
| C#CC(C)(O)CC(C)C (stereo not given) | 0.273% |
| CCO[Si](C)(OCC)OCC | -6.14% |
| C=C(C)C1CC=C(C)C(O)C1 (stereo not given) | 4.07% |
| Cc1ncc(CSSCc2cnc(C)c(O)c2CO)c(CO)c1O | -5.84% [at 35.3 µM] |
| CC(C)(O)c1ccccc1 | -1.46% |
| CC(C)(C)N(CCO)CCO | -0.155% |
| CC(C=O)Cc1ccc(C(C)C)cc1 (stereo not given) | 0.661% |
| OCCN1C[C@H](O)[C@@H](O)[C@H](O)[C@H]1CO | -16% [at 35.3 µM] |
